# Hit rate of the full screen: of about 53,000 sequences, about 3,700 (7%) were called active. The entries come from a sample that favours actives as a whole. A number with no mark means an inactive call.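 Rule for the calls: active = gene knockdowns whose robust z-score for IL-1 alpha signal is at least 2 or at most -2, so actives lie on both sides; inactive = the rest.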
# Assay: Components of the Cytosolic LPS Sensing Pathway: Gene Identification via Genome-wide siRNA Screen;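 note: robust z of the log signal after scaling to non-targeting control siRNA wells of the plate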
# Conditions: RAW264.7 macrophages, IL-1a HTRF, actives lie on both sides, screened at 100 nM (by protocol), cells primed 5 h with Pam3CSK4 first
# In short: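 Cells (RAW264.7, 1×10^4 per well) were transfected with siRNA at 100 nM and cultured 48h at 37 degrees C. Pam3CSK4 was added for 5 hours; LipidA transfection followed for 24 hour. IL-1a was then measured by HTRF.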
row,Sequence,z-score
1,GGUGAAUACUUCAGAUACATT against Sult2b1,-0.362
2,GGGACCAAGAAGGAUAACUTT against Flrt1,1.4
3,GCUCCUCUCCAAGGUCAUUTT against Olfr96,0.652
4,GAGCAAUGAGCAGAGAUUCTT against H2-D4,1.93
5,CGCACUUACCGUGUCCUAUTT against Homer3,0.0495
6,GCCAAUUGGUUCCCUGUAATT against 1700034E13Rik,-3.04 (active)
7,GGAAGAAGAACUGAAGACATT against Ctnnbl1,2.22 (active)
8,CCUGAACAUGAGUUAAAAGTT against Lmo4,0.156
9,GCUGACUCCAUCCUAACAGTT against Cideb,-2.6 (active)
10,GGUCUUCGACACCAUUAACTT against Wipi2,0.947
11,GCAAAAAGGCAGUAUUCUATT against Atp23,0.449
12,GGUUUUACCGAUGAUGCAUTT against Pcdhb20,-0.624
13,CCCGGAGCUUGAAUUACUGTT against Usp7,2.36 (active)
14,GGUAGAAGAGAACUGGACATT against Oas1a,0.228
15,GGCCUCUUUUGGUAUUCCATT against Zfp42,0.946
16,GGUCAAUUCUUUGUGAUGATT against Usf1,-0.609
17,UUUAUACUUCCCUGAUUUUTT against Olfr943,-0.409
18,GGUAGAAAACAUAAAUGGUTT against Sec16a,1.71
19,CCAUGUUUUUAUAGCUCUUTT against Sidt2,1.49
20,GGGAAUUUACUGCAGGAUATT against Itln1,2.72 (active)
21,GCCGUUUACCUUAGUCUGUTT against Cyb5rl,0.00283
22,GGGAUGCUCUGAACAUUGATT against Anxa2,3.22 (active)
23,GGAAAAAAGGUCUGUAAAUTT against Ubl4b,0.223

row,Sequence,z-score
1,GCAGAUCAGAAGAAAUUUGTT against Jmy,1.22
2,GGAGGAUCUUGAGUUGGAGTT against Nupr1l,2.32 (active)
3,GGAAAUCUGAGUGUGCACUTT against Pcdhgb1,1.45
4,GGCAUCAAGCAAUUCACUCTT against Zfp455,1.14
5,GGACCUUGAGAAAGUAGUCTT against Ms4a10,0.651
6,CCUGCUUCUCUACAACCAUTT against Olfr1209,-0.817
7,CGAGGACAAAAAUACCGACTT against Supt6,-1.51
8,GCCACGUCUAAGUAUCAUUTT against Col6a1,-0.377
9,CCCAAGAAUUGGAUUCCAGTT against Lta,-0.528
10,CCUACUGUCUAAGAAUACATT against Olfr1138,-1.65
11,CCCAGCUAGACAGUCUUUCTT against Il11,2.58 (active)
12,GGUAUGAUGGGAAAUUUUUTT against Tmod2,1.07
13,GGCAUCAAUAGGAAGAUGCTT against Rgs19,0.182
14,GGAUAAAUGCCAUUUUGGATT against Cpeb1,-0.664
15,GGUGUACCUUGGGACUUACTT against Prpf18,-2.84 (active)
16,GGCUGAAGUUACUUUGGAUTT against Nup98,-2.03 (active)
17,CCAGGAAUCAGUCUAUACUTT against Lrrc15,1.45
18,GGACAAGGAGUAUUAUGUGTT against Nrxn3,-0.372
19,GGUGAAGAUAAGUAUCUGCTT against Mug2,-0.0586
20,GGAAGUUUCUGGAAACACATT against Mbd3,-0.487
21,GGUGGAUGCCUUGAAUAUGTT against 1700029P11Rik,-2.25 (active)
22,CCAAUUCAAUUAGACUAGATT against 9430015G10Rik,0.89
23,GCGGCCUGUGAGAGUUUAUTT against Pcyt1a,3.4 (active)

row,Sequence,z-score
1,GGAUCUUGAGUUGGAGUCCTT against Nupr1l,-0.319
2,GGACAAGUCAAUUUGUUGGTT against Zfp36l1,0.277
3,GGACUCAUCUUUAUUAUUCTT against Olfr393,-0.324
4,GGUCGAAAGAAUAAUUUGUTT against Cct6a,-0.628
5,GGAAUCUGAAUUUUUGUGUTT against Commd1,-0.576
6,GGAGUAAUGAUAAGCCCUCTT against Tex264,-0.0637
7,GGAUUUCAAGGGAAUUUGATT against Wbp4,-0.271
8,CCCACUCCUUCUAAAAGUUTT against Cyp3a13,-0.909
9,GCCAGAAUGGACUUGAGAATT against Vmn1r227,-1.21
10,GGAGAAAGCUUACUGCCUUTT against Lrrc6,-0.959
11,CGGCCUCCAUGUUAAGAUATT against Csf2rb2,-0.249
12,GCAUCUGGUAAAAGGAGCATT against Rpap1,0.956
13,GGAUGCCUAUCACAAGCAGTT against Pacsin1,-0.478
14,GUACGGCAACAUGACCCAGTT against Cd74,0.385
15,GGUCAUUCUAAUGACAAUCTT against Atg14,-0.014
16,CCUUGGCCAAUCUCCACAATT against Ptpmt1,-0.485
17,CGACCUGACUUUUCUUAGGTT against Dynlrb2,0.855
18,GCUGAAGUUCGUACCCUACTT against Osbp2,-2.42 (active)
19,GGUCUCUCAUUACCACAUUTT against Olfr69,1.75
20,GGAUUUGUUUUCACCAAGATT against Dmd,0.3
21,GGCAGCAUUGAGUGUGUGATT against Asb13,2.53 (active)
22,GGCAGGACAUUCUCAAAUCTT against Praf2,2.51 (active)
23,GGCUAAGAAUGAGACUGGUTT against Abcg4,-0.0869

# From PubChem BioAssay AID1508600 (Functional Genomics Laboratory (NCATS/FGL), 2020)
